In general, inhibition refers to the drop in the measured response relative to a control, in per cent.

The structures appear in SMILES notation. Values without a mark were called inactive. For some of these results: Entries with a potency or affinity are not part of this list. The source made the active and inactive calls. Unless noted, no rule for the calls is given here.

Assay [1] is described as follows: antimalarial activity against Dd2 strain (AID 2302;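 active = growth inhibition above 50% at the single 2 µM test dose, taken to imply half-maximal potency below 2 µM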;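 also: 0% = DMSO untreated growth and 100% = chloroquine plus artemisinin killed control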). The settings on record: P. falciparum Dd2 in RBCs, LDH growth readout, 72 h; at 2 µM; stronger effect = higher value.
A short description of assay [2]: human hepatoma cell viability loss – ATP luminescence, cytotoxicity control for P. falciparum antimalarial project, primary screen (AID 2303;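 active = inhibition above 50%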;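 also: 0% = DMSO wells and 100% = digitonin-killed cells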). The settings on record: HepG2 viability, 24-48 h, at 10 µM, stronger effect = higher value.
Assay [3] has as its target L-lactate dehydrogenase (Plasmodium falciparum (isolate CDC / Honduras)) (UniProt Q27743). In words: PfLDH activity inhibition – cell lysate, 3D7 strain, counter-screen for P. falciparum growth inhibition project (AID 2304).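 Also: 0% = vehicle and 100% = reference inhibitor.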 The settings on record: P. falciparum 3D7 crude extract, LDH APAD/NBT absorbance; at 2 µM; stronger effect = higher value. A general note: A counterscreen serves to expose hits that act by an unwanted route or on another target.

Assay [4] in a line: inhibition of 3D7 malaria parasite growth – strain 3D7 (AID 2306).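 Also: 0% = DMSO wells and 100% = chloroquine plus artemisinin control wells.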 The settings on record: P. falciparum 3D7 erythrocytic growth, LDH absorbance, 72 h; at 2 µM; stronger effect = higher value.
The target of assay [5] is Calcium-dependent protein kinase 1 (Plasmodium falciparum (isolate 3D7)) (UniProt P62344). In words: PfCDPK1 kinase inhibitors, biochemical, TCAMS library (AID 1159585; cut-off not given, nearly all actives have IC50 up to about 0.98 µM;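 also: inhibitors leave more ATP so luminescence rises with inhibition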). Particulars: recombinant PfCDPK1, Kinase-Glo ATP depletion luminescence. On the technique in general: Kinase-Glo measures the ATP left after a reaction by luminescence.
The target of assay [6] is Plasmodium falciparum protein kinase 6 (PK6, PF3D7_1337100) (UniProt Q8IDW1). In words: PfPK6 kinase inhibitors, biochemical, TCAMS library (AID 1159586). The settings on record: recombinant PfPK6, Kinase-Glo ATP depletion luminescence.
The target of assay [7] is Protein kinase 7 (PK7), Plasmodium falciparum 3D7 (PF3D7_0213400) (UniProt Q7YTF7). In words: inhibition of Plasmodium PK7 catalytic activity – biochemical, TCAMS antimalarial set, Kinase-Glo luminescence (AID 1159587). Particulars: recombinant PfPK7, Kinase-Glo ATP depletion luminescence.
The target in assay [8] is Calcium-dependent protein kinase 4 (Plasmodium falciparum (isolate 3D7)) (UniProt Q8IBS5). In words: PfCDPK4 kinase inhibitors, biochemical, TCAMS library (AID 1159588; cut-off not given, nearly all actives have IC50 up to about 0.91 µM). The settings on record: recombinant PfCDPK4, Kinase-Glo ATP depletion luminescence.
Chain of Calcium-dependent protein kinase 4 (Plasmodium falciparum (isolate 3D7)) (Q8IBS5 whole entry, looked up): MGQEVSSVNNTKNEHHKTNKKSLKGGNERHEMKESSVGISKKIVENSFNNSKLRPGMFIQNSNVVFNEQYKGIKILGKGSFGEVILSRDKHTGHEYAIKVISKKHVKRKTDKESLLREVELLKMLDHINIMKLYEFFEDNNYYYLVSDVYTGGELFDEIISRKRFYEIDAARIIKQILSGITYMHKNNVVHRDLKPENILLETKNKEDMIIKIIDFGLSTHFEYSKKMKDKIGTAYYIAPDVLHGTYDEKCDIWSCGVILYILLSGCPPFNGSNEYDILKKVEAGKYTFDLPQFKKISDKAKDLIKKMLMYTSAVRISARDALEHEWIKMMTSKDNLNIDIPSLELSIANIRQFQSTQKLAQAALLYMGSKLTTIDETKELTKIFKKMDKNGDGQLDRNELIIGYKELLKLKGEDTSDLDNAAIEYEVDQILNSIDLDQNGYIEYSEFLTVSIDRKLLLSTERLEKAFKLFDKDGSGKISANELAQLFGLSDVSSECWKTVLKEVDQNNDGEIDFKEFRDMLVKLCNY

Chain of Calcium-dependent protein kinase 1 (Plasmodium falciparum (isolate 3D7)) (P62344 whole entry, looked up): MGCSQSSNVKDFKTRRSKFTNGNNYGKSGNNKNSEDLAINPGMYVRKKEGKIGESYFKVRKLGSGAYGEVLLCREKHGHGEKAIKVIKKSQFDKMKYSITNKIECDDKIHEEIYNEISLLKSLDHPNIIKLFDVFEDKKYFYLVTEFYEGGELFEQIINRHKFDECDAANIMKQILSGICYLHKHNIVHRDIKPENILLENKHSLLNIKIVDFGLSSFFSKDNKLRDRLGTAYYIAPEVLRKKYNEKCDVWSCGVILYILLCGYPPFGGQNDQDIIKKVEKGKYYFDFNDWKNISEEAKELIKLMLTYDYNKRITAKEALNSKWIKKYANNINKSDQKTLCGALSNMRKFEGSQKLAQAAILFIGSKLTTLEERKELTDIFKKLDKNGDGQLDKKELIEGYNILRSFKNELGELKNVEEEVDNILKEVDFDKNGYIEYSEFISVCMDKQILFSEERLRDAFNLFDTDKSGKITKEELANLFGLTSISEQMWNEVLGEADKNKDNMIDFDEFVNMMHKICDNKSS
Chain of L-lactate dehydrogenase (Plasmodium falciparum (isolate CDC / Honduras)) (Q27743 whole entry, looked up): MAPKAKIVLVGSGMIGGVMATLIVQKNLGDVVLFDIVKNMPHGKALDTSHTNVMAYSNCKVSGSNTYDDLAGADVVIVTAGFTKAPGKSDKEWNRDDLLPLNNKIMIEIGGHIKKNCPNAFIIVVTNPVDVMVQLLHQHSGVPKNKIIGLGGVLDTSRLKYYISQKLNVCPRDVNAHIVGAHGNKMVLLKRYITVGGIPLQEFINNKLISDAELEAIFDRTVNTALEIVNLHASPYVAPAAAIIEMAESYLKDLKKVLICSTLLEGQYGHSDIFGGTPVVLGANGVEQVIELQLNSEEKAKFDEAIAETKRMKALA
Chain of Plasmodium falciparum protein kinase 6 (PK6, PF3D7_1337100) (Q8IDW1 1-305): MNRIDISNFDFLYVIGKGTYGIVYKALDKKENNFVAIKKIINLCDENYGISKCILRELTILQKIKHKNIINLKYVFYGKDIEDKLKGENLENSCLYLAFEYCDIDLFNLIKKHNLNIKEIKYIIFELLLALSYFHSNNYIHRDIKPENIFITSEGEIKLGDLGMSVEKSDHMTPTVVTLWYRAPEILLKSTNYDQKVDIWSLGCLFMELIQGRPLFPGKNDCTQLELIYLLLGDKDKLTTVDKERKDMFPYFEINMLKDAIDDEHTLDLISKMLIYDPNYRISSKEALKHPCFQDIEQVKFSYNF
Chain of Protein kinase 7 (PK7), Plasmodium falciparum 3D7 (PF3D7_0213400) (Q7YTF7 1-343): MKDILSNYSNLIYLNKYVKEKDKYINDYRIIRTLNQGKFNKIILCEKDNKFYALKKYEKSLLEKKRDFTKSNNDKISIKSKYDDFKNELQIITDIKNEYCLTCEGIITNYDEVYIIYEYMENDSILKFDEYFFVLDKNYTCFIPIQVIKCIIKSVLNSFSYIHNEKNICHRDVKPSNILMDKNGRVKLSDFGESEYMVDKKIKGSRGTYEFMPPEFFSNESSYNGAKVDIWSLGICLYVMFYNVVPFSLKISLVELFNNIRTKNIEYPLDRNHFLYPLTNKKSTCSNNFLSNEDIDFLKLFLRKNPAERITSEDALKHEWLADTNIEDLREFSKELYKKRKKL

As for `CN1CCC(NCc2cccc(-c3ccc(S(=O)(=O)NCCN4CCCC4)c(F)c3)c2)CC1`, the growth inhibition in assay [1] is -4%; in assay [4], 91% (active). Also, the inhibition was 14% in assay [2] and 2% in assay [3]. Moreover, the result in assay [5], in assay [6], in assay [7] and in assay [8] was inactive.
On to `O=S(=O)(Nc1ccc(CCN2CCC(N3CCCCC3)CC2)cc1)c1ccc(Cl)cc1`, for which the growth inhibition is 18% in assay [1] and 101% (active) in assay [4]. The inhibition is 23% in assay [2] and -1% in assay [3]. The outcome in assay [5], in assay [6], in assay [7] and in assay [8] was inactive.
On to `CCCc1ccc(N2C(N)=NC(N)=NC2(C)C)cc1`, for which the growth inhibition in assay [1] is -2%; in assay [4] it was 94% (active). The inhibition in assay [2] is 59% (active); in assay [3], 6%. In addition, the outcome in assay [5], in assay [6], in assay [7] and in assay [8] was inactive.
`Cc1nc(-c2cccc(C(=O)NC3CCC(CCN4CCc5ccc(-c6cccnc6)cc5CC4)CC3)c2)no1` (stereo not given): the growth inhibition was 4% in assay [1] and 98% (active) in assay [4]. The inhibition is 17% in assay [2] and -1% in assay [3]. Further, the result in assay [5], in assay [6], in assay [7] and in assay [8] was inactive.
`Cc1ccc(CNC(=O)[C@H](CC(C)C)Nc2cc(C)nc(NCC3CCCCC3)n2)cc1`: the growth inhibition was 44% in assay [1] and 96% (active) in assay [4]. In addition, the inhibition in assay [2] was 6%; in assay [3] it was -2%. Further, the outcome in assay [5], in assay [6], in assay [7] and in assay [8] was inactive.
Consider `COC(=O)c1cccc(CNCc2ccc(-c3cccc(-c4nc5ccc(C(F)(F)F)cc5[nH]4)c3)cc2)c1`, for which the growth inhibition is 97% (active) in assay [1] and 102% (active) in assay [4]. The inhibition in assay [2] was 5%; in assay [3], 6%. Besides, the result in assay [5], in assay [6], in assay [7] and in assay [8] was inactive.
Consider `CCCn1c(SCC(=O)Nc2cc(Cl)ccc2Cl)n[nH]c1=O`, for which the growth inhibition in assay [1] was 53% (active); in assay [4], 88% (active). In addition, the inhibition is -5% in assay [2] and -2% in assay [3]. The result in assay [5], in assay [6], in assay [7] and in assay [8] was inactive.
On to `Cn1ccnc1CNC(=O)c1ccc(-c2cccc(-c3nc4ccc(C(F)(F)F)cc4[nH]3)c2)cc1`, for which the growth inhibition is 80% (active) in assay [1] and 101% (active) in assay [4]. Also, the inhibition in assay [2] was 20%; in assay [3] it was 3%. The result in assay [5], in assay [6], in assay [7] and in assay [8] was inactive.
For the molecule `Cc1nc2nc(N)nc(N)c2c(C)c1Cc1ccccc1I`, the growth inhibition in assay [1] was -5%; in assay [4] it was 96% (active). Moreover, the inhibition was 63% (active) in assay [2] and 5% in assay [3]. Moreover, the outcome in assay [5], in assay [6], in assay [7] and in assay [8] was inactive.
Consider `O=C(C=Cc1ccc(Cl)c(Cl)c1)NCCCCCN1CCCC(CCCNC(=O)c2ccc3c(c2)OCO3)C1` (stereo not given), for which the figures for the growth inhibition in assay [1] and in assay [4] were 4% and 95% (active), respectively. The inhibition in assay [2] is 30%; in assay [3], 3%. The outcome in assay [5], in assay [6], in assay [7] and in assay [8] was inactive.
As for `CCCOc1cccc(C(=O)N[C@@H](Cc2ccccc2)[C@H](O)CNCc2ccccc2OC)c1`, the growth inhibition in assay [1] is 61% (active); in assay [4], 95% (active). In addition, the inhibition is 11% in assay [2] and 0% in assay [3]. The result in assay [5], in assay [6], in assay [7] and in assay [8] was inactive.
For `CC(C)NCc1cccc(-c2ccc(-c3nc4ccccc4[nH]3)cc2)c1`, the growth inhibition was 66% (active) in assay [1] and 101% (active) in assay [4]. Also, the inhibition in assay [2] was 4%; in assay [3], -2%. Moreover, the outcome in assay [5], in assay [6], in assay [7] and in assay [8] was inactive.
Take `Fc1ccc(C=NNc2ccnc3ccccc23)cc1`: the growth inhibition in assay [1] and in assay [4] was 101% (active) each time. For the same molecule, the inhibition is 21% in assay [2] and 4% in assay [3]. Moreover, the outcome in assay [5], in assay [6], in assay [7] and in assay [8] was inactive.
Consider `Cc1cc(-c2cnc(N)c(-c3ccc(N4CCN(C)CC4)cc3)c2)cc(C)c1O`, for which the growth inhibition in assay [1] is 99% (active); in assay [4], 101% (active). For the same molecule, the inhibition was 3% in assay [2] and -5% in assay [3]. For the same molecule, the result in assay [5], in assay [6], in assay [7] and in assay [8] was inactive.
For `COc1ccc2nccc(NN=Cc3ccncc3)c2c1`, the growth inhibition in assay [1] was 95% (active); in assay [4], 99% (active). In addition, the figures for the inhibition in assay [2] and in assay [3] were 4% and -3%, respectively. For the same molecule, the outcome in assay [5], in assay [6], in assay [7] and in assay [8] was inactive.
For `CN(C1CCC(NC(=O)/C=C/c2ccccc2)CC1)C1CC2(CCN(C(=O)OC(C)(C)C)CC2)c2ccccc21` (stereo not given), the growth inhibition in assay [1] and in assay [4] was 95% (active) throughout. Also, the inhibition is 16% in assay [2] and 5% in assay [3]. The outcome in assay [5], in assay [6], in assay [7] and in assay [8] was inactive.
In the case of `N#Cc1cccc(NC(=O)Nc2cccc(-c3ccc(-c4nc5ccc(C(F)(F)F)cc5[nH]4)cc3)c2)c1`, the growth inhibition in assay [1] was 99% (active); in assay [4], 102% (active). The results for the inhibition in assay [2] and in assay [3] were 54% (active) and -8%, respectively. The result in assay [5], in assay [6], in assay [7] and in assay [8] was inactive.
Take `CCCCNc1cc(NCCCC)c2c(n1)[nH]c1ccccc12`: the growth inhibition in assay [1] is 94% (active); in assay [4], 100% (active). In addition, the inhibition is 13% in assay [2] and -1% in assay [3]. Also, the outcome in assay [5], in assay [6], in assay [7] and in assay [8] was inactive.
As to `Fc1ccc2[nH]c3c(NCCN4CCCCC4)ncnc3c2c1`, the growth inhibition was 44% in assay [1] and 99% (active) in assay [4]. Further, the figures for the inhibition in assay [2] and in assay [3] were 24% and 0%, respectively. Further, the outcome in assay [5], in assay [6], in assay [7] and in assay [8] was inactive.
As for `Cc1cc(NC(=O)Nc2cccc(C#N)c2)c2ccccc2n1`, the growth inhibition is 82% (active) in assay [1] and 100% (active) in assay [4]. Also, the inhibition in assay [2] was 17%; in assay [3], -1%. Further, the outcome in assay [5], in assay [6], in assay [7] and in assay [8] was inactive.

(Values after PubChem BioAssay.)
